# Screening data: PubChem BioAssay, several laboratories
# PHOSPHO1 block: PHOSPHO1 (human) inhibition | Q8TCT1 | recombinant PHOSPHO1, absorbance phosphatase assay | inhibition, % at 13.3 µM | 1.1% of 290,000 active | AID 1565; in the data active = inhibition above about 60%
# Target sequence (Q8TCT1 whole entry, looked up): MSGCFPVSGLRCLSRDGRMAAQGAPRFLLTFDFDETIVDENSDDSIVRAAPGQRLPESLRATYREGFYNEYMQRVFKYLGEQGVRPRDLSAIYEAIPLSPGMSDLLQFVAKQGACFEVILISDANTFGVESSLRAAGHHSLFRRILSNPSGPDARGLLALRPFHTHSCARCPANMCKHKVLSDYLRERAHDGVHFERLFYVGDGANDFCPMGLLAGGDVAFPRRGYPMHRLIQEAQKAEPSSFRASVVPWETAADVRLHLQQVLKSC
# TPT1 inhibitor: blocks Candida albicans tRNA 2'-phosphotransferase; recombinant caTPT1, FP RNA substrate dephosphorylation; AID 1962; inhibition, % at 5 µM; 0.81% of 300,000 active;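 active = inhibition above the mean of all tested compounds plus 3 SD, set per screening campaign, cut at about 24% in these data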;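 also: plate controls were DMSO alone for no effect and ferristatin control at 100 nM for full effect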
# Platelet DG rel: modulates dense granule release in human platelets; inhibition, %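 (compounds screened at 7.5 µM in platelet-rich plasma)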; human platelet-rich plasma, SFLLRN dense granule ATP release, luminescence; 0.22% of 300,000 active; AID 1663;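 active = mean replicate score, as percent of positive control, at or above 50; inconclusive = mean below 50 but at least one replicate at or above 50; inactive = mean and every replicate below 50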
# WT yeast gro inh: growth inhibition of WT yeast, mitochondrial fusion screen; inhibition, % at 10 µM; mitochondrial fusion phenotypic screen, WT strain; 2.1% of 190,000 active; in the data active = inhibition above about 58%; tested in S. cerevisiae
# Rtt109 HAT inh: blocks Candida albicans Rtt109/Vps75 acetyltransferase activity. purified Rtt109/Vps75, ThioGlo CoA-SH fluorescence, 4 h. 0.16% of 330,000 active. Q5AAJ8. inhibition, % at 34.9 µM. AID 540336;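 active = inhibition of at least 50% in every replicate; inconclusive = best replicate reaches 50% inhibition but some replicates fall short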
# SKKanGAS inh: SKKanGAS growth inhibition. S. pyogenes SKKanGAS, kanamycin growth, BacTiter-Glo, 6 h. 1.3% of 300,000 active. AID 1662. inhibition, % at 7.5 µM;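 active = mean replicate score, as percent of positive control median, at least 50; inconclusive = mean below 50 but one replicate at or above 50; inactive = mean and every replicate below 50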;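 also: strain carries kanamycin resistance gene driven by streptokinase promoter and grows in 40 µg/ml kanamycin; loss of luminescence reflects streptokinase promoter inhibition or plain growth inhibition; 0% = median of DMSO wells and 100% = positive control at its reference dose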
# Active calls of the source: *; ? = inconclusive; / = not tested or not shown. Compounds with a hit are over-represented: about 3.9% of the library has one in this group of screens.
SMILES,PHOSPHO1 block,TPT1 inhibitor,Platelet DG rel,WT yeast gro inh,Rtt109 HAT inh,SKKanGAS inh
COc1cc(/C=C/C(=O)O)ccc1O,/,-3,0,/,-9,-1
Cc1ncsc1C(=O)Nc1nc2c(s1)CC(C)CC2 (stereo not drawn),-1,-2,23,65*,-7,-1
COC(=O)c1cc(OC)c(OC)cc1NC(=S)Nc1cccc(Cl)c1,-19,-2,1,-13,1,-8
Cc1ccccc1Nc1nnc(SCc2cc([N+](=O)[O-])cc3c2OCOC3)s1,90*,-3,4,14,2,10
CCOCC(=O)Nc1cc(C(F)(F)F)ccc1Oc1cccc(Br)c1,23,2,-13,66*,-4,20
Cc1nn(Cc2ccccc2Cl)c(C)c1NC(=O)NC12CC3CC(CC(C3)C1)C2,20,1,-3,73*,9,0
CCc1c(C)nc2ccc(Br)cc2c1SCCC#N,-1,-7,5,12,-3,-4
c1ccc(-c2c(-c3ccccc3)n(Cc3ccco3)c3ncnc(NCCCn4ccnc4)c23)cc1,24,0,-4,73*,29,36
Cc1[nH]c2ccccc2c1C(=O)C(=O)N1CCN(C)CC1,68*,0,5,-1,0,5
O=C(NC(c1ccc(Cl)cc1)c1cc(Cl)c2cccnc2c1O)c1cccnc1 (stereo not drawn),-5,-9,?,0,4,113*
CNC(=O)c1ccsc1NC(=O)c1ccc(S(=O)(=O)N2CCCc3ccccc32)cc1,-14,-2,0,52,5,16
C/C(=N\NC(N)=S)C1C2C3CC4C5CC(C42)C1C53 (stereo not drawn),12,-3,-2,66*,0,-10
Cc1cccc(NCc2nc3ccccc3n2Cc2ccccc2)c1,-14,0,-2,75*,12,?
CCC1C(=NO)C(CC)C(c2ccccc2)NC1c1ccccc1 (stereo not drawn),24,1,2,86,-4,58*
CC(=O)Nc1cccc(C(=O)NNC(=O)c2ccccc2-n2cccc2)c1,/,/,/,/,-5,/
CCc1ccc(C(O)(CC(C)C)C(CN2CCOCC2)c2ccccc2)cc1 (stereo not drawn),24,/,-4,/,1,3
COC(=O)CCC(=O)Nc1sc(Cc2ccccc2)c(C)c1C(N)=O,3,2,-3,64*,-3,-6
O=C(NC(=S)N1CCN(c2c(Cl)cccc2[N+](=O)[O-])CC1)c1cccs1,-10,2,-7,78*,-4,76*
CCOC(=O)c1c(NC(=O)/C=C/c2ccc3c(c2)OCO3)sc(C)c1C,10,/,/,-4,/,/
O=C(C1CCC(=O)N(C2CCCC2)C1)N1CCN(Cc2cccc(F)c2)CC1 (stereo not drawn),75*,-3,-2,/,4,2
c1ccc(CCNc2nc(-c3ccccn3)cs2)cc1,32,-4,-4,65,0,121*
Cn1cccc1Cc1nnc(SCC(=O)N2CCCCCC2)n1-c1ccc(F)cc1,3,-1,-2,12,6,-5
O=C(CCC1N=C2c3ccccc3N=C(SCc3ccccc3Cl)N2C1=O)NCc1ccco1 (stereo not drawn),42,-1,-1,9,-8,4
CCc1ccccc1S(=O)(=O)Cc1ccc(C(=O)NC2CCCC2)o1,22,-4,5,/,6,32
Cc1ccc(-n2c(Cc3cccn3C)nnc2SCC(=O)N2CCN(c3ccccc3)CC2)cc1,77*,1,0,-6,-1,-2
SMILES,PHOSPHO1 block,TPT1 inhibitor,Platelet DG rel,WT yeast gro inh,Rtt109 HAT inh,SKKanGAS inh
COc1ccc(C2c3ccsc3CCN2C(C)=O)cc1 (stereo not drawn),-1,-8,5,/,-14,3
C[C@@H](CN1CCC[C@H]1CN1C(N)=NC[C@@H]1Cc1ccccc1)N1C[C@@H](Cc2ccccc2)N(CCc2ccc(Cl)c(Cl)c2)C1=N,/,/,/,/,59*,/
CCOC(=O)c1c(N2C(=O)C=CC2=O)sc(C)c1C,-17,2,15,-10,69*,4
CN(CC(=O)Nc1cccc(F)c1)C(=O)c1cc([N+](=O)[O-])ccc1N1CCCCC1,/,0,-9,/,15,-12
COc1ccc(S(=O)(=O)Nc2cc(SCC(=O)O)c(O)c3ccccc23)cc1,-47,2,3,/,-7,3
CCC(C(=O)NC1CCCCCC1)n1nc(C)c2c(C)n(-c3ccccc3)nc2c1=O (stereo not drawn),65*,0,-7,/,9,-10
CC/C(=N\NC(=S)Nc1cc(C)ccc1C)c1ccc(OC(F)F)cc1,-7,-3,-3,66*,-5,69*
CN(C)c1nn(C(=O)Nc2cccc(C(F)(F)F)c2)cc1-c1ccccc1,9,0,0,63*,-6,0
O=C(c1ccc2nc(Cc3cccc(Cl)c3)oc2c1)N1CCC[C@H]1CO,21,-7,-3,/,6,-2
Fc1ccc(C2NC(=S)NC3=C2N2CCC3CC2)cc1 (stereo not drawn),76*,1,1,8,-4,1
O=C1N/C(=N\c2ccccn2)SC1Cc1ccc(Cl)cc1 (stereo not drawn),6,0,-1,-4,-7,50*
Cc1cc(S(=O)(=O)N2CCN(c3ccccc3C)CC2)ccc1F,41,-5,6,61*,7,1
CCC(C)NC(=O)c1cn(CC)c2ccc(S(=O)(=O)N3CCCCCC3)cc2c1=O (stereo not drawn),22,-2,-12,/,13,8
CCc1cccc(CC)c1NC(=O)/C(C#N)=C/c1ccccc1C(F)(F)F,11,-1,0,68*,-5,11
CC(C)(C)OC(=O)NNC(=O)c1ccc(Cl)cc1,19,2,3,-13,-8,-3
O=C(CSc1nnc(-c2cnccn2)n1Cc1ccco1)c1ccc(Cl)cc1,14,1,-1,-1,/,6
COC(=O)CCN1CCN(S(=O)(=O)c2ccccc2Br)CC1,62*,3,16,-1,13,-1
Fc1ccc(C2CC(c3ccco3)=Nc3ccccc3S2)cc1 (stereo not drawn),57,-2,2,-14,56*,9
COc1ccccc1P(=O)(Cc1ccccc1[N+](=O)[O-])c1ccccc1 (stereo not drawn),23,-2,1,/,2,-2
O=C(COc1ccccc1)N=C1SC2CS(=O)(=O)CC2N1c1ccccc1F (stereo not drawn),34,-2,0,/,5,8
CCOC(=O)C1=C(O)c2ccccc2C(=O)/C1=C\c1ccc(CC)cc1,7,-2,7,9,2,81*
C=CCn1c(NC(=O)c2ccc(C)cc2)nc2ccccc21,45,-2,14,/,2,59*
Cc1ccc(-c2nnc(NC(=O)CCS(=O)(=O)c3ccccc3)o2)c(C)c1,/,/,-10,/,-1,2
Brc1ccc(CSc2nnc(-c3ccccn3)n2Cc2ccco2)cc1,47,2,0,18,12,5
CCOC(=O)CC1C(=O)NCCN1C(=O)c1ccc(C)cc1 (stereo not drawn),/,1,4,/,8,0
